Where “and” joins values, the source holds several entries; their conditions need not be identical. Equal values may be shown once. Records with an inconclusive call do not appear. Calls of active or inactive are those of the source. The call rests on the fitted dose curve; in most records, active means well fitted curve in the direction sought with a large enough effect; inconclusive means small, poorly fitted or top-dose-only effect, or another doubt; inactive means no such curve, though single readings can be large; an effect the other way counts as inactive or inconclusive.
Assays:
[1] = Cell Viability - LYMP2-003 (AID 965);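 further: cells exposed to compounds for 24 h before reading; nearly all actives have a fitted effect of over 50% in size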
In short: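 CellTiter-Glo luminescence quantified ATP loss after 24 h compound treatment of LYMP2-003 lymphoblastoid cells at 37 C. Titration series were fitted with the standard Hill equation to give AC50.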

[2] = Cell Viability - LYMP2-004 (AID 966); further: nearly all actives have a fitted effect of over 65% in size
In short: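 Luminescent ATP read-out (CellTiter-Glo, 30 min RT) after 24 hr compound exposure at 37 C; 2500 lymphoblastoid cells/well, complete medium. Decrease in ATP = cytotoxicity; AC50 from standard Hill model.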

[3] = Cell Viability - LYMP2-005 (AID 967)
In short: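 LYMP2-005 human lymphoblastoid cells (2500/well) were treated with compounds for 24 h at 37 C. Intracellular ATP was then measured by CellTiter-Glo luminescence after 30 min at room temperature. AC50 values came from Hill-equation fits of qHTS concentration-response data.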

[4] = Cell Viability - LYMP2-009 (AID 968); further: nearly all actives have a fitted effect of over 55% in size
[5] = Cell Viability - LYMP2-011 (AID 969);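 further: cells exposed to compound for 24 hours; nearly all actives have a fitted effect of over 60% in size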
In short: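 Luminescent ATP read-out (CellTiter-Glo, 30 min RT) after 24 hr compound exposure at 37 C in human lymphoblastoid cells, 2500 cells/well. Decreasing ATP indicates cytotoxicity; AC50 from standard Hill fit.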

[6] = Cell Viability - LYMP2-013 (AID 970); further: nearly all actives have a fitted effect of over 55% in size
In short: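 CellTiter-Glo luminescence (cellular ATP) read after 30 min at RT. Cells: human lymphoblastoid line, 2500/well, 24 hr compound exposure at 37 C. Tetraoctylammonium bromide positive control; AC50 via standard Hill fit of qHTS titrations.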

[7] = Cell Viability - LYMP2-015 (AID 971); further: nearly all actives have a fitted effect of over 55% in size
In short: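 qHTS cytotoxicity: 2500 cells/well, 5 hr 37 C, compound 24 hr 37 C, CellTiter-Glo 30 min RT, luminescence. Loss of ATP = toxicity; AC50 via standard Hill fit.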

[8] = Cell Viability - LYMP2-017 (AID 972);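 further: cells exposed to compound for 24 hours at 37 °C; nearly all actives have a fitted effect of over 55% in size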
In short: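 Luminescent ATP read-out (CellTiter-Glo, 30 min RT) reports viable cell number. Cells: human lymphoblastoid line, 2500 per well, 5 hr preincubation, 24 hr compound exposure at 37 C. AC50 is derived from qHTS concentration-response data using the standard Hill model.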

[9] = Cell Viability - LYMP2-019 (AID 973); further: nearly all actives have a fitted effect of over 55% in size
In short: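 qHTS, 1536-well; 2500 cells/well; 5 hr pre-incubation, 24 hr compound exposure, 37 C; CellTiter-Glo added, 30 min RT; luminescence read; AC50 via standard Hill equation.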

[10] = Cell Viability - LYMP2-021 (AID 974)
In short: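 ATP luminescence (CellTiter-Glo, 30 min RT) after 24 h compound exposure at 37 C; 2500 human lymphoblastoid cells/well, 5 h settle beforehand. Cytotoxicity = concentration-dependent ATP drop, AC50 by Hill fit.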

Measured: Potency
Potency means the concentration at half of the fitted maximal effect.

ClC(Cl)(Cl)Cl
inactive: all assays above

O=C(O)C(Cl)(Cl)Cl
inactive: all assays above

O=CC=O
inactive: all assays above

Clc1ccccc1Cl
inactive: all assays above

ClC=C(Cl)Cl
inactive: all assays above

[Cl-].[Cl-].[Hg+2]
active: [1] 0.794 µM | [2] 0.251 µM | [3] 501 nM | [4] 10 µM | [5] 12.6 µM | [6] 5.01 µM | [7] 12.6 µM | [8] 1 µM | [9] 10 µM | [10] 1.58 µM

CC(C)CCON=O
inactive: all assays above

[O]=[Cr](=[O])([OH])[O][Cr](=[O])(=[O])[OH]
active: [1] 12.6 µM and 20 µM and 7.94 µM | [2] 10 µM and 15.8 µM and 6.31 µM | [3] 10 µM and 15.8 µM | [4] 10 µM and 6.31 µM | [5] 10 µM and 12.6 µM and 7.94 µM | [6] 15.8 µM and 10 µM | [7] 10 µM | [8] 12.6 µM | [9] 12.6 µM and 10 µM | [10] 12.6 µM and 10 µM

Oc1cc(Cl)c(Cl)cc1Cl
inactive: all assays above

ClCC1CO1 (centres undefined)
not listed: [3] | [4]
inactive: all other assays above

C[C@H]1CCC[C@H](O)CCCCCc2cc(O)cc(O)c2C(=O)O1
inactive: all assays above

COC1=CC(=O)O[C@@H](/C=C/c2ccccc2)C1
inactive: all assays above

C=CCN=C=S
inactive: all assays above

O=C1CCO1
inactive: all assays above

C[C@H]1CC[C@@H]2[C@@H](C)[C@H]3[C@H](C[C@H]4[C@@H]5CC=C6CC(O[C@@H]7O[C@H](CO)[C@H](O)[C@H](O[C@@H]8O[C@H](CO)[C@@H](O)[C@H](O)[C@H]8O)[C@H]7O[C@H]7O[C@@H](C)[C@H](O)[C@@H](O)[C@H]7O)CC[C@]6(C)[C@H]5CC[C@]34C)N2C1 (some centres undefined)
active: [2] 50.1 µM | [4] 39.8 µM | [5] 39.8 µM | [6] 39.8 µM | [8] 50.1 µM | [9] 39.8 µM | [10] 50.1 µM

S=C=S
inactive: all assays above

O=C1C=CC(=O)C=C1
inactive: [1] | [3]
active: [4] 50.1 µM | [5] 50.1 µM | [6] 39.8 µM | [7] 31.6 µM | [8] 50.1 µM | [9] 50.1 µM | [10] 31.6 µM

COc1ccc2c(c1OC)C(=O)OC2C1c2cc3c(cc2CCN1C)OCO3 (centres undefined)
inactive: all assays above

[O]=[Cd]
inactive: all assays above

C[C@]12CCC(=O)C[C@@H]1CC[C@@H]1[C@@H]2CC[C@]2(C)[C@@H](O)CC[C@@H]12
not listed: [9]
inactive: all other assays above

CC(C)(C)c1cc(O)ccc1O
active: [2] 39.8 µM | [4] 50.1 µM | [6] 50.1 µM | [7] 50.1 µM | [8] 50.1 µM | [9] 50.1 µM | [10] 50.1 µM
inactive: [1]

O=C1C2CC=CCC2C(=O)N1SC(Cl)(Cl)Cl (centres undefined)
active: [1] 12.6 µM | [2] 10 µM | [3] 12600 nM | [4] 6.31 µM and 5.01 µM | [5] 6.31 µM | [6] 5.01 µM and 6.31 µM | [7] 3.98 µM | [8] 3.16 µM and 5.01 µM | [9] 3.98 µM and 5.01 µM | [10] 3.98 µM and 5.01 µM

CCCCCl
not listed: [3]
inactive: all other assays above

O=C/C=C/c1ccccc1
inactive: all assays above

CC(C)Nc1ccc(Nc2ccccc2)cc1
active: [1] 39.8 µM | [2] 39.8 µM | [4] 31.6 µM | [5] 31.6 µM | [6] 31.6 µM | [7] 25.1 µM | [8] 25.1 µM | [9] 25.1 µM | [10] 25.1 µM

O=[N+]([O-])c1ccccc1
inactive: all assays above

NNC(N)=O
inactive: all assays above

CCCCCCCCOC(=O)c1ccccc1C(=O)OCCCCCCCC
inactive: all assays above

O=Cc1ccco1
inactive: all assays above

CCOC(=O)c1ccccc1C(=O)OCC
inactive: all assays above

O=[N+]([O-])c1ccc(F)c([N+](=O)[O-])c1
inactive: [1] | [2] | [3] | [4] | [9]

Reference: PubChem BioAssay (NCATS)
